Molecules are shown by their SMILES. Several values for one entry are separate records, joined by “and”; a condition that tells them apart may be missing. Identical values can stand only once. Values without a mark were called inactive. Inconclusive results are not listed. Activity calls are given as the source filed them. Calls follow the shape of the dose curve; as a rule, active = well fitted curve in the direction sought with a large enough effect; inconclusive = small, poorly fitted or top-dose-only effect, or another doubt; inactive = no such curve, though single readings can be large; an effect the other way counts as inactive or inconclusive.

Hexokinase-4 (Homo sapiens) + Glucokinase regulatory protein (Homo sapiens), sequence (P35557 whole entry, looked up): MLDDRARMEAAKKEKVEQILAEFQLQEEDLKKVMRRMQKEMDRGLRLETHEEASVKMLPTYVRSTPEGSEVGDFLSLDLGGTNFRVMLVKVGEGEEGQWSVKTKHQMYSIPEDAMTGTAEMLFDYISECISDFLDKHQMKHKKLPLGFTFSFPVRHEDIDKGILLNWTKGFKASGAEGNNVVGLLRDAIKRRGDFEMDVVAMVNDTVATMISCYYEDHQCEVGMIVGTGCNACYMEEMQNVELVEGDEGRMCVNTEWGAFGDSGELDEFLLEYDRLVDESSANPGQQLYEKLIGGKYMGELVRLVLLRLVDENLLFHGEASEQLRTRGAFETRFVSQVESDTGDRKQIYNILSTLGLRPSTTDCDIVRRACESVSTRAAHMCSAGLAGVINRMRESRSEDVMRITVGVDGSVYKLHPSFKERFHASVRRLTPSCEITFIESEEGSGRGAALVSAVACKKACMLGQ
Hexokinase-4 (Homo sapiens) + Glucokinase regulatory protein (Homo sapiens), sequence (Q14397 whole entry, looked up): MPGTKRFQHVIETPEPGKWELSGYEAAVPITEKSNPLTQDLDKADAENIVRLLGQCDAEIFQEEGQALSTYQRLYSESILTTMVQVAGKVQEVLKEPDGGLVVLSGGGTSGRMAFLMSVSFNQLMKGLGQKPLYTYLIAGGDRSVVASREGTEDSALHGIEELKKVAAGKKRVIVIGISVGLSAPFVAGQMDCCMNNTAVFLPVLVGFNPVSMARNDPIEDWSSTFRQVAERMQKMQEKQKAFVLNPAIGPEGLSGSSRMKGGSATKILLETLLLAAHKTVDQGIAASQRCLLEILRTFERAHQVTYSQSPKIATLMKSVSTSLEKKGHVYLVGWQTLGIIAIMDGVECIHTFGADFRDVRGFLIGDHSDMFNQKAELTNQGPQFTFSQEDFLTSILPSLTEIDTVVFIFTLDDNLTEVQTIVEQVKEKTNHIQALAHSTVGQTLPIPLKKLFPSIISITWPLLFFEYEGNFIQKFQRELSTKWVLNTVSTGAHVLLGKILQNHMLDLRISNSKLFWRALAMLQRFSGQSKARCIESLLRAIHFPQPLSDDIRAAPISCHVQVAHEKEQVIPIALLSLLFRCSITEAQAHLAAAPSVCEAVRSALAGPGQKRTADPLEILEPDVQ

In one assay the target is Hexokinase-4 (Homo sapiens) + Glucokinase regulatory protein (Homo sapiens) (UniProt P35557+Q14397). The assay can be described thus: qHTS assay for inhibitors of recombinant human GCK-GKRP interaction: HTRF assay (AID 743207).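 Also: 0% = DMSO with GCK present and -100% = DMSO wells lacking GCK.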 The settings on record: recombinant GCK-GKRP HTRF binding, 60 min; series mostly up to 57.5 µM; activity change, negative = inhibition: at the top concentration. A digest of the protocol:
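Titration screening format: recombinant GST-GCK and FLAG-GKRP at 5 nM, S6P at 2 uM, labelled anti-tag antibodies, 60 min at RT, dual-wavelength HTRF readout.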
In general terms: Quantitative high-throughput screening tests each substance at several concentrations.
As for `CNCCc1ccc(O)c(O)c1`, the “activity change, negative = inhibition” value was 0.515%.
Turning to `O=C(Cc1ccc(Cl)c(Cl)c1)N1CCCCC1CN1CCCC1` (centres undefined), the “activity change, negative = inhibition” value was 3.57%.
On the same count and under the same terms, the result for `O=C(O)CC[N+](=O)[O-]` reads -2.83%.
In the case of `CCCN(CCC)C1CCc2ccc(O)cc2C1` (centres undefined), the “activity change, negative = inhibition” value is -5.33%.
For `CN1C2CCC1CC(OC(=O)c1cc(Cl)cc(Cl)c1)C2` (centres undefined), the “activity change, negative = inhibition” value is -3.41%.
For the compound `NC(CCP(=O)(O)O)C(=O)O` (centres undefined), the “activity change, negative = inhibition” value was -17.8%.
Consider `O=C(O)[C@@H]1CCN1`, for which the “activity change, negative = inhibition” value is 5.75%.
Turning to `C[N+]1(C)C2CCC1CC(OC(=O)C(CO)c1ccccc1)C2` (centres undefined), the outcome was inactive.
Consider `Cn1cnc(CCN)c1`, for which the “activity change, negative = inhibition” value was -0.635%.
For `NC(=O)CN1CC(O)CC1=O` (centres undefined), the “activity change, negative = inhibition” value was 3.57%.
Turning to `CCCN(CCC)[C@@H]1CCc2ccc(O)cc2C1`, the “activity change, negative = inhibition” value was 4.89%.
Turning to `CC(C)NC(C)Cc1ccc(I)cc1` (centres undefined), the “activity change, negative = inhibition” value is 7.16%.
Consider `COc1cc(C(O)CN)ccc1O` (centres undefined), for which the “activity change, negative = inhibition” value was 2.62%.
In the case of `C[C@@H](N)Cc1cnc[nH]1`, the “activity change, negative = inhibition” value is -2.92%.
In the case of `CCCN1CCO[C@@H]2c3cc(O)ccc3OC[C@H]21`, the result was inactive.
For the compound `CC(Cc1ccc(O)cc1)NCC(O)c1cc(O)cc(O)c1` (centres undefined), the “activity change, negative = inhibition” value was -0.732%.
The same measure, in the same setting: the result for `C[C@]12CCC3C(CC[C@H]4C[C@H](O)CC[C@]34C)C1CC[C@@H]2C(=O)CO` (some centres undefined) reads -6.91%; that for `CS(=N)(=O)CC[C@H](N)C(=O)O` (some centres undefined), 1.95%.
As for `O=C1CCCN1CC#CCN1CCCC1`, the “activity change, negative = inhibition” value was -6.26%.
For the compound `NCc1cc(=O)[nH]o1`, the “activity change, negative = inhibition” value is 0.593%.
On to `CC(=O)[C@H]1CCC2C3CC[C@H]4C[C@H](O)CC[C@]4(C)C3CC[C@@]21C` (some centres undefined), for which the “activity change, negative = inhibition” value was -9.07%.
Turning to `CNCCc1c[nH]c2ccc(O)cc12`, the “activity change, negative = inhibition” value was 3.46%.
As to `C=CCN1CC[C@]23CCCCC2[C@H]1Cc1ccc(O)cc13` (some centres undefined), the “activity change, negative = inhibition” value is -1.16%.
Turning to `O=C(O)Cc1cnc[nH]1`, the “activity change, negative = inhibition” value is 11%.
As to `CN[C@@H]1C[C@@H](c2ccc(Cl)c(Cl)c2)c2ccccc21`, the “activity change, negative = inhibition” value was 10.8%.
The same measure, in the same setting: the figure for `Clc1cnc(Oc2ccc(Oc3ncc(Cl)cc3Cl)cc2)c(Cl)c1` is -7.86%.

System in the next assay: not listed separately
The assay can be described thus: qHTS Assay for Identifying Gametocytocidal Compounds (AID 743244). Also: potency is read from the fitted curve at half-maximal effect.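 As to max response: % is scaled to controls: 0 for no effect and ±100 for the full control effect; actives lower the fluorescent signal which means gametocytes are killed.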 The note with it: P. falciparum 3D7 stage III-V gametocytes, alamarBlue, 72 h; max response: active compounds read low. In short, it runs like this:
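A resazurin-based viability read-out was applied to mature P. falciparum gametocytes: 72 h compound treatment, then 24 h dye incubation, with falling fluorescence signalling gametocytocidal effect.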
With `Cc1ccc(Cl)c(O)c1`, the max response is -0.773%.
Same read-out and setting: the figure for `O=C(Cc1ccc(Cl)c(Cl)c1)N1CCCCC1CN1CCCC1` (centres undefined) is 17.1%; for `O=C(O)CC[N+](=O)[O-]` it is 13%.
Still for that read-out and setting: the figure for `CCCN(CCC)C1CCc2ccc(O)cc2C1` (centres undefined) is 6.52%.
On the same count and under the same terms, the figure for `NC(CCP(=O)(O)O)C(=O)O` (centres undefined) is 12.6%.
With `O=[N+]([O-])c1c2ccccc2cc2ccccc12`, the max response is -7.57%.
As to `O=C(O)[C@@H]1CCN1`, the max response is 23.1%.
With `CC(C)(C)NC[C@H](O)c1ccc(O)cc1Cl`, the max response is 2.84%.
Take `COC(=O)c1cncn1C(C)c1ccccc1` (centres undefined): the max response was -7.45%.
With `C[N+]1(C)C2CCC1CC(OC(=O)C(CO)c1ccccc1)C2` (centres undefined), the max response was 23.1% and 28.3%.
As to `Cn1cnc(CCN)c1`, the max response is 33.2%.
As to `CN[C@@H](C)[C@H](O)c1ccccc1`, the max response is -11.3%.
As for `O=C1C(I)=CC(=C(c2cc(I)c(O)c(I)c2)c2ccccc2C(=O)O)C=C1I`, the max response is 4.96% and 16.9%.
Take `NC(=O)CN1CC(O)CC1=O` (centres undefined): the max response was -2.78% and 8.87%.
As for `CCCN(CCC)[C@@H]1CCc2ccc(O)cc2C1`, the max response is 10.7%.
Take `COCCOCCO`: the max response was -9.77%.
Same read-out and setting: the figure for `CC(C)NC(C)Cc1ccc(I)cc1` (centres undefined) is 8.77%; for `CCC1(CCC(C)C)C(=O)NC(=O)NC1=O` it is 2.89%; for `O=C(O)COc1ccccc1` it is -2.31%.
Consider `COc1cc(C(O)CN)ccc1O` (centres undefined), for which the max response is 2.34%.
Same read-out and setting: the result for `C[C@@H](N)Cc1cnc[nH]1` reads 1.66%; that for `CCCN1CCO[C@@H]2c3cc(O)ccc3OC[C@H]21`, -5.59% and 5.71%; that for `C[C@]12CCC3C(CC[C@H]4C[C@H](O)CC[C@]34C)C1CC[C@@H]2C(=O)CO` (some centres undefined), 12.3%.
On to `O=C(O)C(Cl)Cl`, for which the max response is -4.42% and 4.64%.
In the case of `CS(=N)(=O)CC[C@H](N)C(=O)O` (some centres undefined), the max response is -10.6%.
Still for that read-out and setting: the result for `O=C1CCCN1CC#CCN1CCCC1` reads 30.9%; that for `NCc1cc(=O)[nH]o1`, 24.8%.
In the case of `CC(=O)[C@H]1CCC2C3CC[C@H]4C[C@H](O)CC[C@]4(C)C3CC[C@@]21C` (some centres undefined), the max response is 27.5%.
As to `S=C(SSC(=S)N1CCCCC1)N1CCCCC1`, the Potency was 0.148 µM (active).
Take `O=C(O)Cc1cnc[nH]1`: the max response was 3.18%.
As to `O=C(O)c1cc(Oc2ccc(C(F)(F)F)cc2Cl)ccc1[N+](=O)[O-]`, the max response was -10.7%.
Still for that read-out and setting: the figure for `Clc1cnc(Oc2ccc(Oc3ncc(Cl)cc3Cl)cc2)c(Cl)c1` is 17.9%.

System in the next assay: not listed separately
The assay can be described thus: qHTS assay for cell viability of HEK293 cells (AID 743288). Also: % is scaled to controls: 0 for no effect and ±100 for the full control effect; nearly all actives have a fitted effect of over 50% in size. The settings on record: ATP luminescence (CellTiter-Glo), 18 h; max response: active compounds read low. In short, it runs like this:
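Luminescent ATP quantitation served as the viability read-out. Cells (parental HEK293, 2,000/well) received compounds after at least 5 h at 37 C and were exposed for 18 h before a 30 min room-temperature reagent step.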
For `O=[N+]([O-])c1c2ccccc2cc2ccccc12`, the max response is -0.948%.
Consider `COCCOCCO`, for which the max response was -8% and -15.7%.
On the same count and under the same terms, the result for `O=C(O)COc1ccccc1` reads -7.91%; that for `O=C(O)C(Cl)Cl`, -7.67% and 1.66%; that for `O=C(O)c1cc(Oc2ccc(C(F)(F)F)cc2Cl)ccc1[N+](=O)[O-]`, -14.8%.
For the compound `Clc1cnc(Oc2ccc(Oc3ncc(Cl)cc3Cl)cc2)c(Cl)c1`, the max response is -12.9%.

The values above are taken from PubChem BioAssay (NCATS).
